In all, about 25,000 sequences were measured (“ln(normalized median fluorescence intensity)”: median about 9.3, highest 2% from about 10 on). What follows is part of a selection rich in the highest values, with near analogues and random picks from the rest.
Tested on: PF3D7_0420300 AP2 domain 1 (GST-tagged)
Experiment: gcPBM binding intensity (ln(normalized median fluorescence intensity)); higher = stronger DNA binding
How it was run: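 Probes on an Agilent 4 × 180k array were primer-extended, double-stranded and 36 bp long, taken from intergenic genomic regions, with negative controls added. GST-tagged P. falciparum DNA-binding domains from E. coli, about 25 μg on average, were applied to the array for 1 h in 1× PBS containing 1% milk, 0.2 mg/ml BSA, 0.5% salmon testes DNA and 0.03% Triton X-100. Binding intensity, obtained after Alexa488 anti-GST antibody detection and a 488 nm scan, is the highest Masliner-normalised natural-log median intensity across replicate spots of either probe orientation.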

Sequence	gcPBM binding intensity (ln)
CACTAAAATAAACACACACACACACCGATATATATA [CACACA_site9379]	10.3
TAGATACAGAAACACACACACACATACATATATACA [CACACA_site3437]	10.2
ATGTATATGTCTATATGTACTTATATTTTATTTTTT [XGTACX_site5902]	9.37
CATATAAAAGGACACACACACACATATATATATATA [CACACA_site4674]	10
TAAATATATATATACACACACACCAAAGCAATAGAT [CACACA_site2940]	10.3
TGAAAAGATAAAAAAAGTACACACACACATATATAT [XGTACX_site6504]	10.2
TCATAAATTAAACACACACACACATCTGGATACCCC [CACACA_site9096]	10.3
AAACAAATAGACACTTGTACGTAAGTAAATAATTAA [XGTACX_site6157]	9.43
AAAATTTTCTTTTTATGTACACATAATTTTACCGGA [XGTACX_site5276]	9.18
GGGGGGAGGGTGAATACACACGTAATAATCATAAAC [CACACA_site8502]	10.3
AAGAAAATATAAAATGCACACTATAAATTGTATATA [CACACA_site7928]	9.51
TATATATTTATTTATAGTACACTATTTATGAAAACC [XGTACX_site3062]	9.1
AAAAAAAAAAAAAACACACACACACCCATACACATA [CACACA_site2860]	10.1
AATACATACATACATACATGCATATATATATATATA [TGCATGCA_site462]	9.42
ATTAAACATAAATATGCACACATATACATATATTCA [CACACA_site8850]	9.4
TAAATAAATTTATACACACACACACGGATATAAATA [CACACA_site6532]	10.1
ACCTATATAAATTATACACACAAATATAAATATATA [CACACA_site2843]	9.66
AAAAAAAATACATACACACACACACGCACATATATA [CACACA_site7645]	10.4
ACCATATAAATAAACACACACACACCGATATATATA [CACACA_site5310]	10.1
TACATATAAAAGTACACACACACACCCATATATATA [CACACA_site941]	10.2
AAATATATTATAAATTGTACGTTTATATATATTATT [XGTACX_site5110]	9.35

Sequence	gcPBM binding intensity (ln)
TCTTTTTTTACTTTCTTTTTTTTTTTTTTTTTTTTT [XGTACX_negctrl_site610]	9.11
AATGACAACCTTGTCACACATATATATATATATATA [CACACA_site5977]	9.17
GTACATAGGTATAGCACACACAAATGTAGGTATTTT [CACACA_site4049]	9.65
TAATATTTTATTTTTGTTGTGGATCCAAAAAAAAAA [CACACA_negctrl_site846]	8.76
TATATATATATTTTAACACACACATATATATATTTA [CACACA_site8892]	9.63
CCATAAAAAGGATACACACACACACCGACATATATA [CACACA_site4653]	10.2
TACAAAAAAAATGTATTTAGGACATATATATGTTTA [XGTACX_negctrl_site455]	9.02
TCATTTCACAAACACACACACACAATATATTTCCTT [CACACA_site3905]	10.1
TCAAGAGTTATATAAACACACATACATACAGACATA [CACACA_site6998]	9.6
AAAAAAAAAAAAAAAAAAAAAAAAAAATGAGATACA [GTGCAC_negctrl_site160]	9.13
ATAATATATATATAAACACACAAAAAAAATTATATA [CACACA_site1534]	9.74
TATATTTATTTATATACACACACTTGTATAAAAAAT [CACACA_site2036]	9.4
AAGAGAAATGGGCACACACACACATATTATAGATAT [CACACA_site6828]	10.2
ATTGGGTTCATCAGCACACACAACATCATGTAATAA [CACACA_site5093]	9.5
CACAGATAAATTAACACACACACACCCATATATATA [CACACA_site3960]	10.1
TATGCAAGGAACCACACACACACACGGAAATGTATA [CACACA_site6490]	10.2
AAAAAAAAATATCACACACACATAAATATAAACCAA [CACACA_site2279]	10.1
AGTATATAAAATACTGTATCGATGGGGGAGGGCGCA [CACACA_negctrl_site1612]	10
TATTTTATAATTTACCGTACATTAATTGTATTATTA [XGTACX_site5722]	9.33
TATATATATATTGAAGTGCAAAATACTGTACGTAAT	9.4
AACAAACACGGACACACACACACACTAGAATGATTA [CACACA_site5364]	10.2

Sequence	gcPBM binding intensity (ln)
AAAAAAAAAAAACACACACACATATATATATATATA [CACACA_site732]	9.75
ATATGACTGTTCATTTGTACGTATAATTATATACGT [XGTACX_site3372]	9.33
TATAATAAAATTTTTACACACTTTAAAAAAAAAAAA [CACACA_site524]	9.06
CTGTCTGCAGATATGGTGCATTTGTAAGATCTTACA [GTGCAC_site9870]	9.13
TATATATATATACATACATGCATATATATATATATA [TGCATGCA_site513]	9
AAAAAACACGCGCACACACACACACGCGCCCACATA [CACACA_site7106]	10.3
ATATCGGGTGCATTAACACACATTTATTTGAATAAA [CACACA_site2350]	9.24
TACATTTAAAAAAAAACACACATATATATATATATA [CACACA_site2535]	8.99
CATATTTGGAAACACACACACATATTTATATATATA [CACACA_site3569]	9.95
CATATTAAAAATACATGTACATATATATTTAATATA [XGTACX_site8580]	9.08
AAGATAATTACGCACACACACACACGCCCACAACTA [CACACA_site7255]	10.2
ATATTATTTTAAAGTACACACATATATTGATATATA [CACACA_site7153]	9.39
TTTTAACATAGAAGTACACACATATAATCAATCATA [CACACA_site5313]	9.6
TATACACCCAGACACACACACACACCCAAAAAAAAA [CACACA_site497]	10
ATATTAACTTTTATTACACACTCTCAACTTTTATTT [CACACA_site6176]	9.72
CACAAACAAAGACACACACACACACGCACAAAAATG [CACACA_site7193]	10.1
AAAAAAAAAAAAAAGACACACATATATATATATATA [CACACA_site633]	9.15
AGCCATTAATTCTCTACACACCTTTATGTTATTTAG [CACACA_site3635]	9.71
TATATAAATAAACACACACACACCTTATAATTATTA [CACACA_site9345]	9.93
TATTTTTAATAAAAACGTACGGAATACAAAAAAAAT [XGTACX_site3477]	9.4
TTTAAAGTTTTATACACACACCAAAGTTATTCTAAT [CACACA_site6432]	9.56

Sequence	gcPBM binding intensity (ln)
AAAAGAAAAAGAAAAACACACATAAATATAAATATA [CACACA_site1879]	9.59
TTACACATATATATAAATATATATAAATATATATAT [CACACA_negctrl_site150]	9.08
AACATAATAAAAATGGATATAATTCAAAGTTTGTAA [TGCATGCA_negctrl_site529]	9.25
ATAGAAGCTGTTGACGAAGAAAAAAAAAAAAAAAAA [CACACA_negctrl_site110]	8.56
TATTTATTAAAACACACACACACACCCACAAAATAA [CACACA_site241]	10.1
ATTTTTTTATAAAATTTTTTATATATTAAATATTAT [CACACA_negctrl_site135]	9.04
CACATACAGATATATACACACAAATATATATACTCA [CACACA_site4591]	9.76
AATATAAGCAAATACACACACACATATAAATATGTA [CACACA_site7741]	10.2
TTCTTCAAGGAAAACACATGCGCATTTTCACCAATT [TGCATGCA_site11]	9.15
AATAATAAACACAATCAAATAAAATATGAAATATAA [GTGCAC_negctrl_site307]	9.46
AAAAAATCAAAACACACACACACACCCAAAAAAAAA [CACACA_site1444]	10.1
ATAAAAACATAAAAATGTACATATATATATATATAT [XGTACX_site7165]	9.23
ATATTTTTTTTTTTCACACACATTTAGATTGTATTA [CACACA_site3137]	9.86
AAAAAACACAGACACACACACATATACATACATACA [CACACA_site2666]	10.2
ATTTTTTTCATAGACACACACAATATATCTGTTTCC [CACACA_site3023]	9.83
ATAGTATACAGACACACACACACACGGATATAAATA [CACACA_site6914]	10.3
TATGCAAGGAACCACACACACACACCCAAATGTATA [CACACA_site750]	10.1
ATGTTATAAAATATATGTACATATTTATATAAAATA [XGTACX_site5766]	9.14
ACGTTTGATACACATAAAGTTTTCCTTTGAATGTAC [CACACA_negctrl_site106]	9.26
